# From PMC4336329 (PLoS ONE, 2015)
# Hit rate of the full screen: of about 310,000 compounds, about 14,000 (4.5%) showed an effect of 50% or more. The effect is printed as a negative number. The sample as a whole holds a higher share of strong results than the screen did.
# Target: human ether-à-go-go-related gene (hERG) potassium channel (human, UniProt Q12809)
# Assay: primary screen, population patch clamp on CHO cells stably expressing hERG; higher = less effect of the substance
# 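Also: peak tail current of the secondary pulse compared with the same well before compound.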
# human ether-à-go-go-related gene (hERG) potassium channel, sequence (Q12809 whole entry, looked up): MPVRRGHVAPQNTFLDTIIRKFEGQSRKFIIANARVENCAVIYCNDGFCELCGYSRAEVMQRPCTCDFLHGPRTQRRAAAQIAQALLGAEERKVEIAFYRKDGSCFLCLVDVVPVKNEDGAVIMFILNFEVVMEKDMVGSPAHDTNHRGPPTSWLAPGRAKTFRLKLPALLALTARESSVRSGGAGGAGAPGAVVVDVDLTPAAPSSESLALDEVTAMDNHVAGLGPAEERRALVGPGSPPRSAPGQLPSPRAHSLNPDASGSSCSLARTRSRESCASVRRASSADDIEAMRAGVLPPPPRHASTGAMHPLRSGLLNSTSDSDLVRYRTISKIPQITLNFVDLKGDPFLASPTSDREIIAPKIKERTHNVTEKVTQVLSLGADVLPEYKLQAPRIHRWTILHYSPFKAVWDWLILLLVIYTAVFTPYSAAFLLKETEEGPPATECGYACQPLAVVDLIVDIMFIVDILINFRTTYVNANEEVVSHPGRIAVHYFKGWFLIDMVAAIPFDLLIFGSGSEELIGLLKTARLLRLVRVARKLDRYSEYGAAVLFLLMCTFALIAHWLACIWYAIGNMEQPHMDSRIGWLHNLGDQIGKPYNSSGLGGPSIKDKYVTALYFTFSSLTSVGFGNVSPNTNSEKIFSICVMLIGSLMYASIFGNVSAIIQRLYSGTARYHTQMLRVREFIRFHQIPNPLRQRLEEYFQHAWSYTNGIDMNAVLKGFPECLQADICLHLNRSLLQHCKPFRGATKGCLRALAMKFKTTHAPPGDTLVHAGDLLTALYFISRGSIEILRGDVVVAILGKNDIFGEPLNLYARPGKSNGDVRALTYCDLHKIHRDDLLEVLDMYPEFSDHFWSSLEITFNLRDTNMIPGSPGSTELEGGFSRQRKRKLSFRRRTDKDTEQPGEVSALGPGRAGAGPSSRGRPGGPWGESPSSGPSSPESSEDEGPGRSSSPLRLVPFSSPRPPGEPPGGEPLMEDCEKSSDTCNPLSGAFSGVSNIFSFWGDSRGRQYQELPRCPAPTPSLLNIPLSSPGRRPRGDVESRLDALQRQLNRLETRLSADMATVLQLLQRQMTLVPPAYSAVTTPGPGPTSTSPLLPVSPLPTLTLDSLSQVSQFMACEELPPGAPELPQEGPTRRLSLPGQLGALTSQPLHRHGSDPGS
row,SMILES,"hERG current change (%, negative = inhibition) at 10uM"
1,COc1ccc(C(=O)OCc2cc(=O)n3c(C)csc3n2)cc1F,-2.77%
2,CC[N+](CC)(CC)CC(=O)Nc1ccc(SC(F)F)cc1.[Cl-],-3.41%
3,COc1ccc(OCC#CCN2CCC(C)CC2)cc1.O=C(O)C(=O)O,-11.4%
4,O=C(COc1ccc(Cl)cc1)N1CCN(S(=O)(=O)c2ccccc2)CC1,-54.6%
5,CC1(C)CC(=O)C2=C(C1)NC(=O)CC2c1cc(F)ccc1F (stereo not drawn),-21.6%
6,O=C(NCc1ccncc1)c1ccccc1Nc1ccc(SC(F)F)cc1,-63.9%
7,S=C(NCc1ccco1)N1CCN(Cc2ccc(Cl)cc2Cl)CC1,-36.3%
8,Cc1ccc(NC(=O)CN2CCN(c3ccccn3)CC2)c(Cl)c1,-1.57%
9,CCN1CCN(c2ccc(S(=O)(=O)N3CCCCC3)cc2NC(=O)/C=C/c2ccc(OC(F)F)cc2)CC1,-50.2%
10,Cc1ccc(S(=O)(=O)N2CCN(C(=O)CCC(=O)N3CCc4ccccc43)CC2)cc1,-62.2%
11,O=C(O)C(=O)O.c1ccc(COc2ccc(OCCCN3CCCCC3)cc2)cc1,-78.3%
12,Cc1ccc(C2=CC(c3ccc(C)cc3)n3ncnc3N2)cc1 (stereo not drawn),-17.6%
13,COc1ccc(-c2cc(C#N)nc(N3CCN(c4ccccc4)CC3)n2)cc1,3.41%
14,O=C(NC1CCS(=O)(=O)C1)c1cccc(S(=O)(=O)N2CCCCCC2)c1 (stereo not drawn),1.79%
15,Cc1nc(SCCc2ccccc2)[nH]c(=O)c1C,19.6%
16,O=C(C1=C[C@H](c2ccc(C(F)(F)F)cc2)C[C@H](OCCCCO)O1)N1CCN(Cc2ccc3c(c2)OCO3)CC1,-44.1%
17,O=C(/C=C/c1ccc(-c2ccccc2[N+](=O)[O-])o1)c1ccccc1,18.4%
18,COc1ccc(-c2nc(CN3CCN(c4ncccn4)CC3)c(C)o2)cc1C,-21.1%
19,Cc1onc(-c2c(F)cccc2Cl)c1C(=O)NCc1cccs1,-21.2%
20,O=C(CCc1ccc(S(=O)(=O)N2CCOCC2)cc1)N/N=C/c1ccc(O)c(O)c1O,18.9%
21,COc1cccc(NC(=S)N2CCC(NC(=O)c3ccco3)CC2)c1,-11%
22,CCOC(=O)c1ccc(S(=O)(=O)N2CCN(CC(O)COc3cccc(C(C)=O)c3)CC2)cc1.O=C(O)C(=O)O (stereo not drawn),-6.64%
23,CN(C)/C=N/c1[nH]ncc1C#N,16%
24,Cc1ccc(S(=O)(=O)N(C)C)cc1NC(=O)C1CCCC1,2.05%
25,CN1CCN(C(=O)c2ccc(C3SCC(=O)N3Cc3ccco3)cc2)CC1 (stereo not drawn),6.13%
26,COc1ccc(CCC(=O)NCCS(=O)(=O)N2CCN(c3ccccc3)CC2)cc1,-36.6%
27,CCCC(=O)Nc1cc(-c2nnc(OC)c3ccccc23)ccc1N1CCOCC1,-42.9%
